Experimental data taken from PubChem BioAssay.

test: small molecules captured by biotinylated probe aFST – biochemical, small-molecule microarray, fluorescence 635/667, stem cell growth factor project, primary screen (AID 1086); conditions: higher = more signal;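 also: score merges 667 nm fluorescence with signal-to-noise of each printed compound spot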

Row | Structure (SMILES) | composite z-score
1 | [N-]=[N+]=Nc1ccccc1[C@H]1OC(c2ccc(OCCCO)cc2)=N[C@@]1(Cc1ccccc1)C(=O)N1CCCCC1 | 0.763
2 | CCCNC(=O)[C@@]1(c2ccc([N+](=O)[O-])cc2)CC(=O)N(C2CCCCC2)[C@@H]1c1ccc(CO)cc1 | 0.565
3 | CN1C(=O)C2C=CC(C(O)c3ccccn3)N(N(c3ccccc3)c3ccccc3)C2C1=O (stereo unspecified) | 0.613
4 | COCCOC(=O)N1C(=O)[C@@]2(c3cc(C#CC4=CCCCC4)ccc31)[C@H](c1ccc(O)cc1)N1[C@H](c3ccccc3)[C@H](c3ccccc3)OC(=O)[C@H]1[C@@H]2C(=O)N1CCN(c2ncccn2)CC1 | -0.841
5 | C[N+](C)(C)CCCCCCNC(=O)[C@H]1C[C@H]2C(=O)N[C@@H](Cc3ccccc3)C(=O)N2[C@H]1c1ccc(O)cc1 | -0.0859
6 | O=C1NC(=O)C2C1C=CC(C(O)c1cccc3ccccc13)N2Nc1ccc(Cl)cc1Cl (stereo unspecified) | 1.34
7 | COC(=O)[C@@]1(Cc2ccc(F)cc2)[C@H]2c3cc(C(=O)N4CCCC4)n(CCc4ccc(O)c(O)c4)c3C[C@H]2CN1C(=O)c1ccccc1 | 1.05
8 | O=C(CS)NCCCCCCNC(=O)[C@H]1C[C@H]2C(=O)N[C@@H](Cc3ccccc3)C(=O)N2[C@H]1c1ccc(O)cc1 | -0.571
9 | C#CCN([C@@H](Cc1ccc(O)cc1)C(=O)OC)[C@@H](/C=C/C1CC1)[C@H](O)Cc1ccccc1 | -0.09
10 | CCOC(=O)c1ccc(NC(=O)O[C@H]2[C@H](OC(=O)Nc3ccc4c(c3)OCO4)[C@@H](OC(=O)Nc3ccc4c(c3)OCO4)[C@@H](OC)O[C@@H]2CO)cc1 | 0.474
11 | O=c1n(-c2ccccc2)c(=O)n2n1CC(COc1ccccc1)=C([C@H](O)CCc1ccccc1)[C@@H]2CO | 0.0915
12 | COc1ccc([Si](C)(C)[C@@H]2[C@@H](CC(=O)N3Cc4ccccc4C[C@H]3CO)O[C@]3(C(=O)N(Cc4cccc(N5C(=O)c6cccc7cccc5c67)c4)c4ccccc43)[C@H]2C)cc1 | 0.593
13 | CN(C)C(=O)[C@]1(CCS(=O)(=O)c2ccccc2)N=C(c2ccc(OCCCO)cc2)O[C@@H]1c1ccccc1N=[N+]=[N-] | 1.84
14 | COC(=O)[C@@]1(Cc2ccc(OC)cc2)[C@H]2c3cc(C(=O)N4CCCC4)n(Cc4c(-c5ccccc5)noc4C)c3C[C@H]2CN1C(=O)c1ccccc1 | 1.73
15 | O=C1O[C@H](c2ccccc2)[C@H](c2ccccc2)N2[C@H]1[C@@H](C(=O)O)[C@]1(C(=O)Nc3ccc(C#CC4=CCCCC4)cc31)[C@H]2c1ccc(O)cc1 | 0.189
16 | COc1cc2c(cc1OC)CN(C(=O)[C@@H]1[C@H]3C(=O)O[C@H](c4ccccc4)[C@H](c4ccccc4)N3[C@H](c3ccc(OCCO)cc3)[C@@]13C(=O)Nc1ccccc13)CC2 | 0.29
17 | COC(=O)[C@@]1(Cc2ccccc2)[C@H]2c3cc(C(=O)N(C)C)n(CCN4CNCC4=O)c3C[C@H]2CN1C(=O)c1ccccc1 | 2
18 | CN(C)c1ccc(C(O)C2C=CC3C(=O)N(c4ccccc4)C(=O)C3N2Nc2ccc([N+](=O)[O-])cc2)cc1 (stereo unspecified) | 1.63
19 | C=C(C)c1cc2c(c(CCCCCC)n1)[Si](C(C)C)(C(C)C)OC2 | -0.437
20 | O=C1O[C@@H](c2ccccc2)[C@@H](c2ccccc2)N2[C@@H](c3ccc(O)cc3)[C@]3(C(=O)Nc4ccc(C#CC5(O)CCCCCC5)cc43)[C@@H](C(=O)NC[C@H](O)c3ccccc3)[C@H]12 | -0.405
21 | COCCCNC(=O)[C@@]1(Cc2ccccc2N=[N+]=[N-])N=C(c2ccc(OCCCO)cc2)O[C@H]1c1ccccc1 | 0.404
22 | O=C1O[C@H](c2ccccc2)[C@H](c2ccccc2)N2[C@H]1[C@@H](C(=O)Nc1nc3ccccc3s1)[C@]1(C(=O)Nc3ccc(C#CCCO)cc31)[C@H]2c1ccc(O)cc1 | 0.652
23 | COC(=O)[C@@]1(Cc2ccccc2)[C@H]2c3cc(C(=O)N(C)C)n(CCc4ccc(O)c(OC)c4)c3C[C@H]2CN1C(=O)c1ccccc1 | 1.34
24 | O=C1OCC=C[C@H]2OC34C=CCN(c5ccc(Cl)cc5)C(=O)[C@H]3N(CCO)C(=O)[C@@H]4[C@@H]12 (stereo partly specified) | -0.915
25 | CC(C)Cc1ccc(CN2CC[C@@H](NC(=O)Nc3ccccc3)C2)cc1 | -0.275
26 | C=CCC(OC(C)=O)[C@@H]1[C@@H](N(Cc2cc3ccccc3o2)C(=O)c2ccc(-c3ccccc3)cc2)c2cc(OCCCO)ccc2N1C(=O)c1ccc2ccccc2c1 (stereo partly specified) | 0.679
